In PubChem BioAssay:

Tests used:
[1] = test system: Human papillomavirus type 1a protein E7 (residues 44-93); assay: HPV1a E7 fragment binders on microarrays, primary screen, biochemical, small-molecule microarray, residues 44-93, 635 nm fluorescence (AID 1108); conditions: small-molecule microarray binding, fluorescence 635 nm; higher = more signal;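 also: E7 fragment applied at 1 µg/mL in TBST for 1 h at 4 C; score combines spot fluorescence with its signal to noise ratio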
[2] = modulators of HCV replicon luciferase signal, primary screen, HCV replication inhibitor project, Huh7 cells, luciferase reporter (AID 1109); conditions: 48 h, higher = more signal;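 also: huh7 hepatoma cells harbouring a luciferase neomycin HCV replicon reporter; luciferase luminescence as measure of HCV replicon replication; test concentration not given here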
[3] = biological target: Left-right determination factor 2 (Homo sapiens) (UniProt O00292); assay: LEFTY2 binders on small-molecule microarrays, primary screen, biochemical, small-molecule microarray, 635 nm fluorescence scan (AID 1110); conditions: LEFTY2 binding, higher = more signal
[4] = biological target: Calmodulin-1 (Homo sapiens) (UniProt P0DP23); assay: CALM1 binders on microarrays, EGTA buffer, profiling panel, biochemical, small-molecule microarray, Cy5-labelled CALM1 (AID 1111); conditions: Cy5-CALM1 binding fluorescence, higher = more signal;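 also: labelled calmodulin applied in Tris saline Tween buffer holding calcium plus EGTA and DTT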
[5] = biological target: Calmodulin-1 (Homo sapiens) (UniProt P0DP23); assay: calcium-bound CALM1 binders on microarrays, profiling panel, artefact control for SMM control-protein annotation, biochemical, small-molecule microarray, Cy5-labelled CALM1, plus calcium (AID 1112); conditions: Cy5-CALM1 binding fluorescence, higher = more signal;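 also: score merges spot fluorescence with signal to noise from triplicate slides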
[6] = small-molecule microarray binders of probe aWnt5a, primary screen, biochemical, biotinylated probe, 635/667 nm fluorescence (AID 1113); conditions: higher = more signal;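 also: score merges 667 nm fluorescence intensity with signal-to-noise per printed feature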
[7] = small-molecule microarray binders of probe aShh, primary screen, biochemical, biotinylated probe, 635/667 nm fluorescence (AID 1114); conditions: higher = more signal;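 also: probe is biotin-labelled aShh protein from a stem cell growth factor screen; measures binding of labelled protein to compounds printed on the slide; score merges feature fluorescence at 667 nm with signal-to-noise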
[8] = small-molecule microarray binders of probe aNog, primary screen, biochemical, biotinylated probe, 635/667 nm fluorescence (AID 1115); conditions: higher = more signal;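 also: probe is biotinylated aNog protein used at 0.15 µg/mL for 1 h at 4 C; z-score combines 667 nm fluorescence of each spot with its signal to noise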
[9] = biological target: Torsin-1A-interacting protein 1 (Homo sapiens) (UniProt Q5JTV8); assay: LAP1 binders from COS7 cell lysate, primary screen, small-molecule microarray, 635/667 nm fluorescence (AID 1116); conditions: COS7-hLAP1 lysate binding, 635 nm fluorescence, higher = more signal
[10] = biological target: Alpha-bungarotoxin (Bungarus multicinctus) (UniProt P60615); assay: alpha-bungarotoxin binders on microarray, profiling panel, artefact control for SMM control protein annotation, biochemical, small-molecule microarray, Alexa647 label, 635/667 nm fluorescence (AID 1117); conditions: alpha-BTX-A647 binding fluorescence, higher = more signal
Alpha-bungarotoxin (Bungarus multicinctus), sequence (P60615 whole entry, looked up): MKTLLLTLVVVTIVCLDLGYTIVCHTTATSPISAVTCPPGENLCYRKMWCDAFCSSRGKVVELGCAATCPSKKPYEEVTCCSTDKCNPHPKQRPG

Torsin-1A-interacting protein 1 (Homo sapiens), sequence (Q5JTV8 whole entry, looked up): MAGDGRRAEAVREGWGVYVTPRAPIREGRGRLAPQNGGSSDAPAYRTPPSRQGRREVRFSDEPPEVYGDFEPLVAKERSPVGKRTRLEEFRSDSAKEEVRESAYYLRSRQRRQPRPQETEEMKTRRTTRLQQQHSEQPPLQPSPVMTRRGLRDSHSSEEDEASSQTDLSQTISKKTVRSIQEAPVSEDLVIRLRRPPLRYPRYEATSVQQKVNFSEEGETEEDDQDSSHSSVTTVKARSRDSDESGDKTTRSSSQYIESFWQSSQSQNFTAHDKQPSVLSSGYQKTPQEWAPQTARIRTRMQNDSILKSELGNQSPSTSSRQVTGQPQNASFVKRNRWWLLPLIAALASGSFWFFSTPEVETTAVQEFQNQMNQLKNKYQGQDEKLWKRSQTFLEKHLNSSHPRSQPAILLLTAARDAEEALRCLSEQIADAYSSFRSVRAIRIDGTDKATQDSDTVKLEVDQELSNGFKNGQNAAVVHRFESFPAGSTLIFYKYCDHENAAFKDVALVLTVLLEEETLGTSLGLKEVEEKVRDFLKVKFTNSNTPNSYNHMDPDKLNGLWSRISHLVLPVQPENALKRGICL
Left-right determination factor 2 (Homo sapiens), sequence (O00292 whole entry, looked up): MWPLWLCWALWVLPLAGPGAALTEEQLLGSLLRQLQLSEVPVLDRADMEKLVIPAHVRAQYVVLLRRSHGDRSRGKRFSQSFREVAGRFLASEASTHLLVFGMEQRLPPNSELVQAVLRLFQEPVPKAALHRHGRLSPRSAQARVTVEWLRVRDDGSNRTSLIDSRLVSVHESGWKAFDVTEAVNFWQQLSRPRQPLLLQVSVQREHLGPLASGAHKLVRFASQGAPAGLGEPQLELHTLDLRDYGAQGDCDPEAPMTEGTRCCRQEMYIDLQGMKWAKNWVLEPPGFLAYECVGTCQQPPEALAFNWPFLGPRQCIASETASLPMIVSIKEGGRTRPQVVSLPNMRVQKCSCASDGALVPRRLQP

| SMILES | composite z-score [1] | z-score [2] | composite z-score [3] | composite z-score [4] | composite z-score [5] | composite z-score [6] | composite z-score [7] | composite z-score [8] | composite z-score [9] | composite z-score [10] |
| --- | --- | --- | --- | --- | --- | --- | --- | --- | --- | --- |
| COCC(=C=CC[C@H](O)c1ccccc1OCCO)CCO | 0.0008 | -0.266 | -0.378 | -0.0866 | -0.037 | -0.096 | 0.0723 | 0.509 | 1.34 | 0.804 |
| COc1cc(CO)cc(I)c1O[C@H]1C=C(C(=O)NCCO)C[C@@H](NC[C@@H]2CCCO2)[C@@H]1O | 1.33 | -0.695 | 0.187 | -0.0113 | -0.732 | -0.096 | -0.304 | -0.267 | 1.13 | 0.693 |
| C=C(CCCC)/C(=C/C[C@H](OC(C)=O)c1ccccc1OCCO)c1cnc2ccccc2c1 | 0.984 | -2.75 | 0.0641 | -0.0602 | -0.796 | -0.0718 | -0.0709 | -0.327 | 0.469 | 0.887 |
| COCCCNC(=O)[C@@H]1c2ccccc2C(=O)N(Cc2ccccc2)[C@H]1c1ccc(CO)cc1 | 0.364 | -0.719 | 0.221 | -0.448 | 0.004 | 0.0215 | 0.131 | -0.69 | 1.32 | -0.222 |
| [N-]=[N+]=Nc1ccccc1C[C@@]1(C(=O)N2CCCCC2)N=C(c2ccc(OCCCO)cc2)O[C@@H]1c1ccccc1N=[N+]=[N-] | 0.869 | -2.71 | -0.145 | 1.6 | 1.04 | 0.151 | 0.778 | 0.353 | 0.71 | 2.09 |
| C=CC[C@]1(C(N)=O)N=C(c2ccc(OCCCO)cc2)O[C@H]1c1ccccc1 | -0.434 | -0.31 | -0.524 | 0.27 | -0.665 | -0.0685 | 0.401 | 0.041 | 1.59 | 0.947 |
| C=C[C@H](C)[C@@H](OC(=O)Nc1ccc(SC)cc1)c1ccc(O)c2ccccc12 | 1.41 | -0.751 | 1.23 | 0.988 | -0.0069 | -0.101 | -0.0553 | -0.343 | 0.575 | 0.893 |
| O=C1OCCC=C[C@H]2OC34C=CCN(CCN5CCOCC5)C(=O)[C@H]3N(CCCCCO)C(=O)[C@@H]4C12 (stereo not given in full) | 0.57 | 0.305 | -0.529 | 0.667 | -0.836 | -0.147 | -0.237 | -0.103 | 2.24 | 1.88 |
| COC(=O)[C@@]1(Cc2ccc(F)cc2)[C@H]2c3cc(C(=O)N(C)C)n(Cc4cc(C)n(C)n4)c3C[C@H]2CN1C(=O)c1ccccc1 | 0.923 | 0.107 | -0.476 | 2.43 | 0.669 | 0.418 | -0.0324 | 1.82 | 2.58 | 0.42 |
| COC(=O)[C@@]1(Cc2ccc(OC)cc2)[C@H]2c3cc(C(=O)N4CCCC4)n(CCc4ccc(O)c(O)c4)c3C[C@H]2CN1C(=O)c1ccccc1 | -1.4 | -1.1 | -0.618 | 1.39 | 0.679 | -0.0057 | -0.0977 | 1.12 | 2.24 | 0.0407 |
| CC(c1ccccc1)C(O)C1C=CC2C(=O)N(C)C(=O)C2N1NC(=O)OC(C)(C)C (stereo not given) | 0.664 | 0.658 | -0.0606 | 2.55 | 0.265 | 0.0377 | -0.273 | 1.54 | 2.11 | 1.29 |
| O=c1cccc(-c2ccccc2Cl)o1 | 0.201 | -0.143 | -0.12 | -0.559 | -0.503 | -0.124 | 0.0952 | -0.593 | 0.21 | -0.183 |
| O=C1C2C=CC(C(O)c3ccc(F)cc3)N(Nc3ccc([N+](=O)[O-])cc3)C2C(=O)N1c1ccccc1 (stereo not given) | 0.883 | -1.03 | -0.424 | 1.76 | 0.554 | 0.155 | 0.294 | 0.0676 | 0.733 | 1.76 |
| CN(C)CCCCCCNC(=O)[C@@H]1C[C@@H]2C(=O)N3CCC[C@H]3C(=O)N2[C@@H]1c1ccc(O)cc1 | 1.42 | 1.49 | 1.5 | -1.95 | -1.42 | -0.062 | 0.42 | -0.364 | 2.23 | 2.36 |
| CCOC(=O)C1=C[C@@H](C(C)C)N(S(=O)(=O)c2ccc(C)cc2)[C@H]1c1ccccc1F | 1.34 | -2.04 | 0.605 | 1.74 | 0.0462 | -0.001 | 0.116 | 0.541 | 1.08 | 1.39 |
| C[C@H]1C2[C@H](Cc3ccccc3)NC(=O)[C@]23C(=O)NCC(=O)N2CCC[C@H]2C(=O)NC/C=C/CCC/C=C/C3[C@@H]2O[C@]12C (stereo not given in full) | -0.484 | 0.478 | -0.693 | -0.738 | -1.2 | -0.0075 | -0.138 | -0.387 | -0.106 | -0.65 |
| CCOc1cc(C(O)C2C=CC3C(=O)N(c4ccccc4)C(=O)C3N2Nc2ccc(C(C)C)cc2)ccc1O (stereo not given) | 1.45 | -0.517 | -0.211 | 0.983 | -0.0316 | 0.0433 | -0.0119 | 1.2 | -0.102 | 1.91 |
| O=C(O)[C@@]1(CCS(=O)(=O)c2ccccc2)N=C(c2ccc(OCCCO)cc2)O[C@H]1c1ccccc1 | 1.32 | -0.124 | -0.665 | 2.47 | 0.967 | -0.0084 | 0.0639 | 1.1 | 1.08 | 0.524 |
